The source of these data is PubChem BioAssay (Tox21).

Results filed as inconclusive are left out. Active and inactive are the calls of the source. Calls come from the whole dose curve; as a rule, active = well fitted activation curve with a large enough effect in the signal ratio in the repeat runs (not every such curve was filed as active); inconclusive = weak or mixed curves; inactive = flat fitted curve, though single readings scatter; the % refers to the signal ratio.

The nature of the assay: qHTS assay to identify small molecule agonists of the TGF-beta/Smad signaling pathway (AID 1346859). The following applies: SBE-bla HEK293T, TGF-beta/Smad beta-lactamase reporter, 5 h; series mostly up to 76.8 µM. From the text: U.S. Tox21 Program National Center for Advancing Translational Sciences [NCATS] NIH Chemical Genomics Center [NCGC] U.S. Environmental Protection Agency [EPA] National Institutes of Environmental Health Sciences [NIEHS] National Toxicology Program [NTP] U.S. Food and Drug Administration [FDA] Tox21 Assay Overview: Transforming growth factor beta (TGF-beta) superfamily consists of a large number of structurally related dimeric proteins that act as hormones or local mediators in regulating a wide range of biological functions. This superfamily includes TGF-betas themselves, the bone morphogenetic proteins (BMPs) and the activins. These ligands induce oligomerization of serine/threonine receptor kinases and phosphorylate the cytoplasmic signaling molecules of Smad protein family. CellSensor SBE-bla HEK 293T cell line (Life Technologies, Carlsbad, CA), responsive to TGF-beta was used to screen Tox21 10K compound library for identification of agonists/antagonists of the Smad signaling pathway. This cell line contains a beta-lactamase reporter gene under control of the Smad binding element (SBE) stably integrated into HEK 293T cells.
Tox21 Assay Protocol Summary: SBE-bla HEK 293T cells were dispensed at 4,000/well in 6 uL of assay medium into black wall/clear-bottom 1536-well plates using a Multidrop Combi (ThermoFisher Scientific, Waltham, MA) dispenser. After the assay plates were incubated at 37 C and 5% CO2 for an overnight, 23 nL of compounds dissolved in DMSO, positive controls or DMSO only was transferred to the assay plate by a Pintool station (Kalypsys, San Diego, CA). The assay plates were incubated at 37 C and 5% CO2 for 5 hr. One uL of LiveBLAzer B/G FRET substrate (Life Technologies) was added using a Flying Reagent Dispenser (Aurora Discovery, San Diego, CA) and the plates were incubated at room temperature for 2 hr. Fluorescence intensity (405 nm excitation, 460 nm and 530 nm emissions) was measured using an Envision plate reader (PerkinElmer, Shelton, CT).
As to `c1ccc2c(c1)[nH]c1cnccc12`, the compound was called inactive.
To `CC(C)[C@H](C(=O)OC(C#N)c1cccc(Oc2ccccc2)c1)c1ccc(OC(F)F)cc1` (stereo not given in full) belongs “inactive”; to `BrC(Br)C(Br)(Br)Br`, “inactive”.
To `O=c1c(C2CC(c3ccc(-c4ccc(Br)cc4)cc3)Cc3ccccc32)c(O)sc2ccccc12` (stereo not given) belongs “inactive”.
To `CC(O)C#N` (stereo not given) belongs “inactive”; to `CC(=[OH+])/C=C(/C)[O-].CC(=[OH+])/C=C(\C)[O-].CC(=[OH+])/C=C(\C)[O-].[Fe]`, “inactive”.
As to `CCC(C)c1cc(C(C)(C)C)cc(-n2nc3ccccc3n2)c1O` (stereo not given), the compound was called inactive.
Regarding `FC(F)(F)c1cccc(C2=CCN(CCc3ccc4ccccc4c3)CC2)c1`, the call was inactive.
To `COC[C@H](C)N(C(=O)CCl)c1c(C)csc1C` belongs “inactive”; to `OC(c1ccc(Cl)cc1)(c1ccc(Cl)cc1)C(Cl)(Cl)Cl`, “inactive”.
In the case of `COc1cc(C=O)cc2c1[C@H](COC(N)=O)[C@]1(OC(C)=O)ON2C[C@H]2[C@@H]1N2C(C)=O`, the call was inactive.
With `CN(C)S(=O)(=O)N(SC(F)(Cl)Cl)c1ccccc1`, the compound was classed as inactive.
As for `O=CC(Br)(Br)Br`, the entry is “inactive”; as for `Oc1c(Br)c(Br)c(Br)c(Br)c1Br`, “inactive”; as for `CCOC(=O)C1(c2ccccc2)CCN(CCC(C#N)(c2ccccc2)c2ccccc2)CC1`, “inactive”.
As for `CNC(C)Cc1ccc2c(c1)OCO2` (stereo not given), the entry is “inactive”; as for `N#CNC#N`, “inactive”; as for `CC(=O)c1ccc(-c2ccccc2)cc1`, “inactive”.
As to `CCCN(CCC)CCc1c[nH]c2ccccc12`, the compound was classed as inactive.
Take `CN(C)c1ccc(N=Nc2ccccc2)cc1`: the result was inactive.
To `Clc1ccc(Oc2ccccc2)cc1` belongs “inactive”.
For `C=CC(=O)N(C)C`, the call was inactive.
To `CC(C)CC(C)N` (stereo not given) belongs “inactive”; to `CC(C)OC(=O)C(O)(c1ccc(Cl)cc1)c1ccc(Cl)cc1`, “inactive”; to `ClC(Cl)=C(c1ccc(Cl)cc1)c1ccc(Cl)cc1`, “inactive”.
As for `CN(CCCC(=O)c1cccnc1)N=O`, the entry is “inactive”.
As for `CCCCOP(=O)(CCCC)OCCCC`, the entry is “inactive”; as for `CC1(c2ccc(Oc3ccccc3)cc2)OC(=O)N(Nc2ccccc2)C1=O` (stereo not given), “inactive”; as for `C=CC(=O)OCCCCOC(=O)C=C`, “inactive”.
As to `COc1cc(N)c(Cl)cc1C(=O)NC1CN2CCC1CC2` (stereo not given), the call was inactive.
Take `ClC1=C(Cl)[C@]2(Cl)[C@@H]3[C@@H](Cl)[C@H](Cl)C[C@@H]3[C@@]1(Cl)C2(Cl)Cl`: the compound was called inactive.
To `CC(C)(C)OO` belongs “inactive”; to `N#CSCSC#N`, “inactive”.
As for `O=C(O)C1C2CCC(O2)C1C(=O)O` (stereo not given), the entry is “inactive”.
Take `CCN(CC)c1c([N+](=O)[O-])cc(C(F)(F)F)c(N)c1[N+](=O)[O-]`: the compound was classed as inactive.
To `NC(=O)CCl` belongs “inactive”.
To `O=C1c2ccccc2C(=O)C1C(=O)C(c1ccccc1)c1ccc(Cl)cc1` (stereo not given) belongs “inactive”.
On to `CCCCCCCCCCCCCCCC[N+](C)(C)C`, for which the compound was called inactive.
Regarding `CCCN(CC)CC1COC2(CCC(C(C)(C)C)CC2)O1` (stereo not given), the compound was classed as inactive.
To `C[As+](C)(C)CC(=O)[O-]` belongs “inactive”.
